94 compounds from PubChem BioAssay AID1578 (Sanford-Burnham Center for Chemical Genomics, 2009) can be followed below.

The whole screen tested about 290,000 compounds, of which about 3,000 (1%) were called active. Cut-off read from the data, not from the text of the source: active = inhibition mostly above about 36% (no sharp cut-off); inactive = mostly below about 34%. For the sample, actives were picked, then their nearest neighbours and some compounds at random.

Usually inhibition stands for the change of the read-out against control, counted positive when it falls.

The assay can be described thus: inhibition of NOD1-driven NF-kB reporter – cell-based, luminescence, uHTS, primary screen (AID 1578).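 Note: HEK-293T reporter cells stimulated with the NOD1 agonist gamma-tri-DAP.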 To be noted: NOD1-driven NF-kB luciferase reporter cells, at 4 µM, active compounds read high. In general terms: Reporter assays use an easily measured gene product as a stand-in for the process of interest.
On to `O=C(Nc1nnc(C(F)(F)F)s1)c1c(F)cccc1F`, for which the inhibition is 2% (inactive). For `O=C(Nc1nonc1NC(=O)c1cccs1)c1cccs1`, the inhibition is 58.9% (active). Regarding `O=c1c2c(nc3cc(-c4ccc(F)cc4)[nH]n13)CCCC2`, the inhibition is -40.5% (inactive). The result for `FC(F)(F)COc1nc(N2CCOCC2)nc(N(c2ccccc2)c2ccccc2)n1` reads -30.9% (inactive). To `O=S(=O)(c1ccc(F)c(F)c1F)N1CCN(C(=S)NC2CC3CCC2C3)CC1` (centres undefined) belongs -22.5% (inactive). To `COc1ccc(C(=O)C(CCCCC(CN(C)C)C(=O)c2ccc(OC)cc2)CN(C)C)cc1` (centres undefined) belongs -6% (inactive); to `Cc1nc(NCc2ccc3c(c2)OCO3)c2oc3ccccc3c2n1`, 15.2% (inactive); to `COc1ccc(NC(=O)Nc2nnc(-c3ccco3)s2)cc1`, -7.3% (inactive).

Turning to `COc1ccc(CC(=O)N/N=C\c2cc(Br)c(O)c(Br)c2)cc1`, the inhibition is 17% (inactive).

Take `COC(=O)c1ccccc1NC(=O)NCc1ccccn1`: the inhibition is -25.3% (inactive).

Turning to `Cc1ccc(N(C(C)C(=O)Nc2cccc(N(C)S(C)(=O)=O)c2)S(C)(=O)=O)cc1` (centres undefined), the inhibition is -21.2% (inactive). The result for `O=C(NCC(=O)N(c1ccc(Cl)cc1)C(C(=O)NC1CCCC1)c1cccnc1)c1ccco1` (centres undefined) reads 6% (inactive); that for `CC(C)CC(=O)NC(NC(=S)Nc1sc2c(c1C#N)CCCC2)C(Cl)(Cl)Cl` (centres undefined), 64.5% (active). The result for `O=C(Nc1ccc(Cl)cc1)Nc1cccnc1` reads -14.9% (inactive). Take `O=C(COC(=O)Cc1ccc(-c2ccccc2)cc1)NCc1ccc(F)cc1`: the inhibition is -4.2% (inactive). The result for `Cc1cc(Cl)c(S(=O)(=O)Nc2cc(S(=O)(=O)N3CCOCC3)ccc2F)cc1OCC(N)=O` reads -11.8% (inactive). To `COC(=O)c1cc(=O)n(Cc2ccc3c(c2)OCO3)c(=Nc2ccccc2)s1` belongs 73.6% (active); to `CNc1ccc(/C=C(\C#N)c2ccccn2)cc1[N+](=O)[O-]`, -34.3% (inactive). To `CC1CCc2cc(F)ccc2N1C(=O)CSc1nnc2c(n1)[nH]c1ccc(F)cc12` (centres undefined) belongs 25.7% (inactive).

Regarding `Cc1cc(C)cc(C(=O)NCc2ccc3c(c2)OCO3)c1`, the inhibition is -31% (inactive). The result for `Cc1nn(C)cc1/C=N\NC(=O)Cc1ccc([N+](=O)[O-])cc1` reads -27.7% (inactive); that for `Cc1cnc(NC(=O)c2sc3ccccc3c2Cl)s1`, 105% (active); that for `CC(=O)n1cc([C@@H]2C=C(C(=O)NCc3ccccc3)O[C@H](OCc3ccc(CO)cc3)C2)c2ccccc21`, -7.1% (inactive). For the compound `COC(=O)c1cccc(NC(=O)/C=C/c2ccc3c(c2)OCO3)c1`, the inhibition was 69% (inactive).

Take `CCOC(=O)C1CCN(C(=O)CSCc2nc(-c3ccc(OCC)cc3)oc2C)CC1`: the inhibition is -2.1% (inactive). The result for `CC(=O)CCSc1ncnc2sc(-c3ccccc3)cc12` reads -75.9% (inactive). In the case of `COc1ccccc1C1CCN(Cc2ccc(C)cc2)CC1`, the inhibition is 4.9% (inactive). To `CCN(CC)C(=S)SC1=CCS(=O)(=O)C1` belongs -17.5% (inactive). To `Cc1ccc(C)c(OCC(=O)Nc2ccc(S(=O)(=O)Nc3ncccn3)cc2)c1` belongs -12.1% (inactive).

Consider `COc1cc(C(=O)Nc2ccc(Nc3ccccc3)cc2)cc(OC)c1OC`, for which the inhibition is -1.1% (inactive). The result for `Cc1ccc(S(=O)(=O)N(CC(=O)N2CCC(C)CC2)c2ccccc2)cc1` reads -4.7% (inactive); that for `O=C1OCCC1Sc1nnc(-c2ccc3c(c2)OCO3)o1` (centres undefined), -4.4% (inactive).

As for `Cc1cc(C)c(S(=O)(=O)c2ccccc2)c(OC(=O)c2c(F)cccc2F)n1`, the inhibition was -38.9% (inactive). With `COc1ccc(N2CCN(C(=O)c3ccc(CNS(=O)(=O)c4cc(C)ccc4C)cc3)CC2)cc1`, the inhibition is -18.8% (inactive). To `O=C(COC(=O)COc1ccccc1Cl)Nc1ccccc1OC(F)F` belongs -10.4% (inactive); to `CCOC(=O)c1c(NC(=O)N/N=C/c2ccccc2OCC)sc(C(C)=O)c1C`, -33.7% (inactive); to `O=C(c1ccc(F)cc1)n1c(NCc2ccccc2)n[nH]c1=S`, -17.3% (inactive). With `Clc1ccc(OCc2nn[nH]n2)cc1`, the inhibition was 4.7% (inactive). To `Cc1ccc(-c2nc(C=Nc3ccc(O)cc3)c(O)o2)cc1` belongs 57.6% (active). The result for `Cc1ccc(C)c(-n2nnnc2SCC(=O)Nc2c(C)n(C)n(-c3ccccc3)c2=O)c1` reads -6.2% (inactive). To `CCCCCn1c(=O)[nH]c2cc(C(=O)N3CCN(CC)CC3)ccc2c1=O` belongs -4% (inactive); to `Cc1cc(OC(=O)c2ccccc2)n(CCC#N)n1`, 6.7% (inactive).

For `CCCC1C(C#N)=C(N)Oc2n[nH]c(C(C)(C)C)c21` (centres undefined), the inhibition is -47.4% (inactive). With `COc1ccc(-c2nc(N3CCC(C)CC3)[nH]c(=O)c2C#N)cc1`, the inhibition was 73.1% (active). To `COc1ccc(C(=O)NCc2nnc(SCC(=O)N3CCCC3)o2)cc1` belongs -25.5% (inactive).

Regarding `CCN(CC)S(=O)(=O)c1ccc(OC)c(NC(=O)CC2CCCC2)c1`, the inhibition is -26.7% (inactive). To `COc1ccc(/C=N/Nc2ccccc2C(=O)O)cc1Cn1cc([N+](=O)[O-])cn1` belongs -11.8% (inactive). To `COc1ccc(CC(=O)Nc2c3c(nn2C(C)(C)C)CS(=O)C3)cc1` (centres undefined) belongs -19.6% (inactive); to `COc1ccc(NC(=S)NC(NC(=O)C(C)C)C(Cl)(Cl)Cl)c([N+](=O)[O-])c1` (centres undefined), 11.7% (inactive). With `CCCC(=O)C1=C(O)C(C(=O)OC)C(C)(C)CC1=Nc1cccc2ccccc12` (centres undefined), the inhibition is 53.5% (active).

Take `COc1ccc(-c2[nH]c(-c3ccccc3)nc2SCC(=O)Nc2nccs2)cc1`: the inhibition is 82.4% (active). The result for `N#CC(C#N)=C(Nc1ccccc1)c1ccccc1` reads 32.8% (active). Regarding `O=S(=O)(NC1CC1)c1ccccc1`, the inhibition is -1% (inactive). Take `Cc1ccc(S(=O)(=O)N(CC(=O)N/N=C/c2cccc(C)c2)c2cccc3cccnc23)cc1`: the inhibition was -9% (inactive). The result for `Cc1ccc(S(=O)(=O)N/N=C/c2c[nH]c3ccccc23)cc1` reads 62.4% (active); that for `O=C(Nc1cccc(Cl)c1)Nc1cccc(C(=O)O)c1`, -9.6% (inactive); that for `COc1ccc(F)cc1S(=O)(=O)NCCN1CCOCC1`, 15.5% (inactive). To `O=c1oc2ccccc2cc1-c1cn2cccnc2n1` belongs -55.7% (inactive); to `FC(F)(F)Oc1ccc(NC(=S)Nc2ccccc2N2CCOCC2)cc1`, 4.5% (inactive). To `O=C(CSc1n[nH]c(-c2ccccc2)n1)Nc1ccc(F)cc1F` belongs -6.2% (inactive); to `CCCN(Cc1cc2cc(C)ccc2[nH]c1=O)S(C)(=O)=O`, -18% (inactive). For `CC(C)(C)c1ccc(-c2noc(-c3ccno3)n2)cc1`, the inhibition was -6.3% (inactive). To `O=C(COC(=O)c1ccc[nH]c1=O)NCCc1ccc(Cl)cc1Cl` belongs -4.3% (inactive). The result for `O=c1[nH]cnc2cc(-c3ccc(Br)cc3)sc12` reads -63.3% (inactive). To `CC1CCc2c(c3ccccc3n2C(=O)CCl)C1` (centres undefined) belongs 74.2% (active).

On to `Cc1cc(=O)oc(C)c1C(=O)OCC(=O)c1ccc(Cl)c(Cl)c1`, for which the inhibition was -32.3% (inactive). Take `O=C(COc1ccccc1)Nc1ccccc1NS(=O)(=O)c1cccs1`: the inhibition is 15.4% (inactive).

Turning to `CCN(Cc1ccncc1)Cc1nc(CC2CC2)no1`, the inhibition was -8.9% (inactive). To `CCOc1ccc(-n2c(-c3ccccc3)nnc2-c2ccccc2)cc1` belongs 8.2% (inactive); to `COCc1cc(=O)[nH]c(=S)[nH]1`, -3.8% (inactive); to `CCCOc1ccc(/C=C/C(=O)Nc2ccc([N+](=O)[O-])cc2C)cc1`, 0.8% (inactive). The result for `COc1ccc(/C=C2/SC(=S)N(CCCC(=O)Nc3ccccc3C(=O)O)C2=O)cc1` reads 34.1% (inactive); that for `O=[N+]([O-])c1ccc(O)c(-c2nc(-c3ccccc3)c(-c3cccs3)[nH]2)c1`, 80.7% (active). With `O=C(COC(=O)C1CC2C=CC1C2)Nc1cccc(S(=O)(=O)N2CCCCC2)c1` (centres undefined), the inhibition is -18.1% (inactive).

Regarding `Cc1nsc(Nc2ccc([N+](=O)[O-])cc2)c1C#N`, the inhibition was 60.4% (active). To `CCC(=O)Nc1cccc(-c2cnc3ccccc3n2)c1` belongs -54.6% (inactive). To `CCc1cc(/C(Cc2ccccn2)=N\Nc2ccccc2)c(O)cc1O` belongs -20.2% (inactive). The result for `COP(=O)(OC)C(Nc1ccc(Cl)cc1)c1ccccc1` (centres undefined) reads -7.2% (inactive); that for `CC(=O)c1c(CC(=O)O)[nH]n(-c2nc3ccccc3s2)c1=O`, 79.8% (active); that for `COc1ccc(S(=O)(=O)NC(Cc2ccccc2)C(=O)O)cc1` (centres undefined), -1.3% (inactive). Regarding `Cc1ccc(C(=O)c2oc3nc(C)cc(C)c3c2N)cc1`, the inhibition was -6.8% (inactive). For `CN1CCN(S(=O)(=O)c2cccc(C(=O)N(c3ccccn3)C3CCCCC3)c2)CC1`, the inhibition was -0.4% (inactive).

Regarding `C=CCN(CC=C)C(=S)NC(=O)c1ccc(C)c(Br)c1`, the inhibition is 108% (active). The result for `CN(NS(=O)(=O)c1ccc(Cl)cc1)c1nc(C(F)(F)F)nc2ccccc12` reads 26% (inactive); that for `COc1ccc2[nH]c(C(=O)Nc3ncc(C)cc3Br)cc2c1`, 1.8% (inactive); that for `COc1ccc(NC(=O)CSc2ccc(-c3sc(C)nc3C)nn2)cc1OC`, -3.5% (inactive).

`CCOC(=O)C1CCN(Cc2cc(C(C)C)c(O)c(C(C)C)c2)CC1`: the inhibition was -13.9% (inactive).

Take `CN(C)CCCN(Cc1ccccc1)C(=S)NCc1ccccc1`: the inhibition was -3.5% (inactive). The result for `CN(C)c1nc(C(F)(F)F)cc(=O)[nH]1` reads -21.2% (inactive). As to `O=C(c1ccc(Cl)c(S(=O)(=O)N2CCCC2)c1)N1CCN(c2ccc(F)cc2)CC1`, the inhibition is 0.4% (inactive). The result for `CCCCS(=O)(=O)/C=C/[C@H]1[C@H](S(=O)(=O)CCCC)[C@H]2C=C[C@@H]1C2` reads -23.6% (inactive); that for `C=C1CCC[C@]2(C)C[C@H]3OC(=O)C(CN4CC(C)OC(C)C4)[C@H]3C[C@@H]12` (some centres undefined), -4.7% (inactive); that for `CC(C)[C@H]1COC(NC2=N[C@@H](C(C)C)CO2)=N1`, 75.5% (active). To `COc1cccc(-c2c[nH]c(=O)[nH]c2=O)c1` belongs -6.8% (inactive).
